Bioassay records: PubChem, The Scripps Research Institute Molecular Screening Center
M1 PAM parental – M1 PAM counterscreen hit in parental CHO-K1 cells; ATP EC20, Fluo-8 calcium fluorescence; 0% at ATP EC20, 100% at ATP max; activation, % at 3 µM; hit rate 0.02% among 360,000;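 active means activation above the run cutoff, the mean activation of all test compounds plus 3 SD, cut at about 40% in these data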;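 further: peak over basal fluorescence ratio in a 140 s read after ATP addition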
CHO-K1 Ca antag – counter-screen for M1 antagonists: effect in parental CHO-K1 cells; inhibition, % at 3 µM; hit rate 0.6% among 360,000; ATP-induced calcium, Fluo-8 fluorescence;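 active means inhibition above a per-plate cutoff, the plate's mean sample inhibition plus 3 SD, cut at about 24% in these data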;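 further: 0% = DMSO plus EC80 ATP and 100% = DMSO alone without ATP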
CHO-K1 Ca ag – nonselective activator or artifact in parental CHO-K1 cells; hit rate 0.48% among 360,000; activation, % at 3 µM; Fluo-8 calcium fluorescence; scaled to maximal ATP response, vehicle zero; AID 602248; in the data active means activation above about 15%;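 further: untransfected CHO-K1 host cells lacking M1 receptor as counterscreen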
M1 ag – activates human CHRM1 receptor. activation, % at 3 µM. hit rate 0.33% among 360,000. P11229. CHO-K1 hM1, Fluo-8 calcium fluorescence, agonist mode; 0% DMSO, 100% acetylcholine EC100;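 active means activation above the run's mean compound activation plus 3 SD, cut at about 16% in these data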;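 further: peak over basal fluorescence ratio within a 140 s kinetic read after compound addition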
Target sequence (P11229 whole entry, looked up): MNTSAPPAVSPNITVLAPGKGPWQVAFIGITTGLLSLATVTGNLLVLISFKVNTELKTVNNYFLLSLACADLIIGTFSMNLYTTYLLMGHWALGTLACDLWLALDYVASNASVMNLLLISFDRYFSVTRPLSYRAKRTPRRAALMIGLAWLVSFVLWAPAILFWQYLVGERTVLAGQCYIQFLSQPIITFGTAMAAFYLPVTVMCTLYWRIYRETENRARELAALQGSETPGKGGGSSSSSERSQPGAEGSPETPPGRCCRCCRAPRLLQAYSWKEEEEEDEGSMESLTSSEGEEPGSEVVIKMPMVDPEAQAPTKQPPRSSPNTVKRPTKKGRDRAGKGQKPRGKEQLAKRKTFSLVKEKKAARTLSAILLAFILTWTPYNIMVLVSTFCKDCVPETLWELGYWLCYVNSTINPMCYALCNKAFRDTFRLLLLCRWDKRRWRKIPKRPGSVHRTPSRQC
M1 antag – human CHRM1 antagonism | P11229 | CHO-K1 hM1, Fluo-8 calcium fluorescence, ACh EC80 antagonist | inhibition, % at 3 µM | hit rate 1.3% among 360,000;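 active means percent inhibition above its own plate's cutoff, namely the mean of that plate's compound wells plus 3 SD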;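 further: peak over basal fluorescence ratio during 140 s after agonist addition; 0% = ACh EC80 plus DMSO and 100% = DMSO alone without agonist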
M1 PAM – human CHRM1 positive allosteric modulation; activation, % at 3 µM; hit rate 0.088% among 360,000; CHO-K1 hM1, Fluo-8 calcium fluorescence, ACh EC20; 0% = ACh EC20, 100% = maximal ACh; in the data active means activation above about 19%, passing the limit was not always enough
An asterisk follows results filed as active; . = not tested or not shown. In the library only some 2.4% were active in any assay of this set; here they are far more common.

SMILES | M1 PAM parental | CHO-K1 Ca antag | CHO-K1 Ca ag | M1 ag | M1 antag | M1 PAM
CCN(CC)CCOC(=O)C(Cc1ccco1)Cc1cccc2ccccc12 (stereo unspecified) | 13.3 | -5.1 | 6.1 | -5.4 | 59.3* | -25.4
Cc1ccc(N(C(=O)C2CCCC2)C2C=CS(=O)(=O)C2)cc1 (stereo unspecified) | -2.2 | 3.2 | -0.1 | -1.1 | -1.0 | -7.4
N#C/C(=C\c1ccc(N2CCCCC2)o1)C(=O)Nc1cccc(Br)c1 | -13.9 | 58.2* | 54.5* | 68.2* | 66.2* | -22.7
CN(C)C1(CNC(=S)Nc2ccccc2C(F)(F)F)CCCCC1 | 15.2 | -7.3 | 1.6 | 50.0* | 5.9 | -6.0
Cc1noc(C)c1S(=O)(=O)NC(=O)C1(C)CCN1C(=O)C1(c2ccc(Cl)cc2)CCC1 (stereo unspecified) | 14.7 | -7.7 | 1.0 | -1.9 | -18.8 | 7.9
Cc1scc2c1N(C(=O)CN1CCN(C)CC1)c1ccccc1NC2=O | 15.3 | -6.2 | 0.4 | -6.2 | 98.0* | -25.7
O=C1NC[C@@H](CCCCN2C[C@H](Cc3ccccc3)N(CCC3CCCCC3)C(=O)C2=O)N(CC2CCCCC2)C1=O | 11.1 | -5.4 | 0.9 | . | . | .
COc1ccc(NC(=O)C2Cc3c(-c4cccc(C(C)=O)c4)ccnc3O2)cn1 (stereo unspecified) | 2.0 | -3.3 | 2.0 | 4.0 | -15.2 | 14.8
COC(=O)[C@@H]1CCCN1C(=O)c1ccc(OC2CCN(Cc3ccccn3)CC2)cc1 | -9.7 | -12.8 | -0.3 | -3.8 | -21.9 | 27.6*
Cc1ccc(/C=N/NC(=O)c2nnn(-c3nonc3N)c2-c2ccc3c(c2)OCO3)s1 | 19.0 | -12.8 | 21.9* | 25.0* | -1.4 | 0.7
CCSC1=NCCN1C(=O)C(C)(C)Oc1ccc(Cl)cc1 | -4.0 | -8.0 | -0.6 | -4.0 | -0.7 | 6.2
CCOC(=O)[C@@H]1[C@H]2COc3ccc(Br)cc3[C@@H]2N2C(=O)N(c3ccc(C(F)(F)F)cc3)C(=O)[C@@]12C | -0.1 | -1.6 | 0.3 | -5.1 | 4.4 | 0.9
Cc1ccccc1NS(=O)(=O)c1cc2c3c(c1)CC(=O)N3CCC2 | 5.6 | 5.5 | 17.1* | 3.3 | -1.6 | 4.2
CC12CCC(C(=O)N(Cc3ccccc3)Cc3ccccc3)(OC1=O)C2(C)C (stereo unspecified) | -8.5 | 25.1* | -0.5 | -5.8 | -14.2 | -8.0
COc1cccc(NC(=O)c2ccccc2N2C(=O)C3C4C=CC(C4)C3C2=O)c1 (stereo unspecified) | 15.9 | -11.1 | 1.8 | -1.6 | -14.3 | 11.7
O=C(COc1ccc(S(=O)(=O)NC2CCCCC2)cc1)N1CCN(c2cccc(Cl)c2)CC1 | 2.3 | 10.7 | 5.3 | -4.7 | 26.4* | -18.3
Nc1cccc2c1C(=O)N(C(=O)c1cccc(S(=O)(=O)N3CCCCCC3)c1)C2=O | -5.5 | 28.5* | 0.0 | -0.5 | -22.4 | 5.0
CN(C(=O)CN1C(=O)/C(=C/c2ccccc2Cl)SC1=S)C1CCS(=O)(=O)C1 (stereo unspecified) | 10.1 | -9.9 | 0.4 | 0.7 | 4.1 | 1.7
Cc1ccc(OCCCCN2CCCCC2)c(C)c1 | 22.6 | -13.5 | 0.5 | -9.6 | -15.7 | 5.0
O=C(c1ccc(Cl)c(S(=O)(=O)N2CCc3ccccc32)c1)N1CCN(c2ccccc2O)CC1 | -2.0 | -4.2 | 4.1 | -2.7 | 25.0* | -13.7
CN(c1ccccc1)S(=O)(=O)c1ccc(NC(=O)c2ccc(F)cc2)cc1 | 4.4 | 2.8 | 19.4* | 1.4 | 12.6 | -13.5
O=C(Oc1cccc(C(=S)N2CCOCC2)c1)c1cccc([N+](=O)[O-])c1 | 23.8 | -8.3 | 1.9 | -8.9 | -1.1 | 1.8
O=c1ccn([C@@H]2O[C@H](CNCC3=Cc4cc(O)ccc4OC3)[C@@H](O)[C@H]2O)c(=O)[nH]1 | 11.0 | -8.7 | -0.5 | -3.1 | -1.3 | 6.7
Cc1ccc(OC(=O)c2ccc(Br)o2)cc1 | 12.2 | -9.6 | 27.3* | 30.5* | 4.3 | -1.1
O=C(CN1CCN(C2CCCCC2)CC1)NCCC1=CCCCC1 | -10.3 | 2.2 | -0.1 | 44.6* | -8.6 | -14.2
SMILES | M1 PAM parental | CHO-K1 Ca antag | CHO-K1 Ca ag | M1 ag | M1 antag | M1 PAM
COC(=O)c1ccc(/C=C(\C#N)c2nc3ccccc3s2)cc1 | 9.0 | 6.1 | 1.4 | 2.1 | 8.0 | 0.9
Cc1ccc(NC(=O)COC(=O)/C=C/c2c(C)nn(-c3ccc(F)cc3)c2Cl)cc1F | 19.8 | -2.3 | -0.3 | -5.1 | -10.7 | 1.8
CN1CCN(CCC=C2c3ccccc3Sc3ccc(S(=O)(=O)N(C)C)cc32)CC1 | -3.0 | -2.7 | 2.2 | -3.4 | -13.0 | -8.9
Cc1cc(C)c[n+](CC(=O)c2cc3ccccc3oc2=O)c1 | -4.5 | 1.7 | -0.2 | -6.9 | 93.2* | -21.7
COc1ccc(C(=O)c2cnc(/N=C/N(C)C)s2)cc1 | -8.3 | 33.0* | -0.1 | 0.3 | 5.1 | 9.3
CCCCCC[N+](C)(C)CCSSCC[N+](C)(C)CCCCCC | 23.5 | -14.5 | 1.2 | -8.0 | -8.8 | 10.3
Cc1c(NC(=S)NC(=O)c2ccccc2Cl)c(=O)n(-c2ccccc2)n1C | 9.4 | -3.1 | 0.3 | -4.8 | -2.9 | 28.8*
COc1ccc(C2CC(c3cccs3)=NN2C(=O)CSc2nnnn2C)cc1OC (stereo unspecified) | 7.8 | 5.6 | 15.3* | -3.3 | 8.0 | -6.4
CN(C)CCCNc1ncnc2c1c(-c1ccccc1)cn2-c1ccccc1 | 2.4 | -3.8 | 0.6 | -10.5 | -1.4 | -0.8
CSC1=NSC2=NC(=O)/C(=C\c3cccs3)C(=N)N12 | 14.9 | -4.1 | 1.1 | -6.1 | 0.2 | 2.6
O=C(CN1CCN(S(=O)(=O)c2ccc(Cl)s2)CC1)N1CCOCC1 | 6.8 | -4.1 | -0.1 | -3.0 | 11.5 | 1.5
CC(C)CN(CCNC(=O)CC1Oc2ccccc2NC1=O)CC(C)C (stereo unspecified) | 31.6 | -24.2 | 1.2 | -13.0 | 1.3 | -8.0
Cn1c2ccccc2c2cc(/C=N/NC(=O)c3cc(O)cc(O)c3)ccc21 | -8.2 | 1.5 | -0.7 | -0.7 | 8.2 | -0.4
CC(C)Cn1c(N)c(C(=O)COC(=O)Cc2cccs2)c(=O)n(C)c1=O | -10.6 | 12.1 | 12.8 | 3.3 | 29.5* | -11.6
COc1ccc(C(=O)COC(=O)c2cc(=O)[nH]c3ccccc23)c(OC)c1 | 0.2 | 0.3 | 0.4 | -0.6 | -0.9 | 1.2
CCC(C)(C)c1ccc(OCCCC[n+]2cccc(C)c2)c(C(C)(C)CC)c1 | 28.2 | 9.8 | 14.4 | 6.9 | 25.3* | -25.7
CC1CCCC(C)N1CCCNC(=O)c1ccc2c(c1)NC(=O)c1ccccc1S2 (stereo unspecified) | 0.3 | -10.7 | 0.2 | -6.1 | 83.9* | -24.5
CCSc1nnc(NC(=O)NC(C)(C(F)(F)F)C(F)(F)F)s1 | 16.5 | 4.5 | 9.3 | -5.0 | 3.7 | -0.8
O=C(COC(=O)CNC(=O)c1ccccc1Cl)Nc1ccccc1Cl | 21.0 | -16.4 | 0.7 | 3.0 | -13.4 | 16.5
Cc1cc(S(=O)(=O)N2CCCC(N(C)CCc3ccccn3)C2)c(C)cc1Cl (stereo unspecified) | 7.2 | -13.2 | 9.6 | -1.9 | -2.1 | -6.5
CC(C)CC[n+]1ccccc1/C=C/c1ccc(N(C)C)cc1 | -4.8 | 12.1 | 6.2 | 8.8 | 28.6* | -13.3
COc1ccc(NC(=O)C2CC(=O)N(c3ccccc3F)C2)cc1S(=O)(=O)N1CCCCC1 (stereo unspecified) | 14.2 | -9.3 | 0.2 | -1.7 | -8.8 | 0.5
O=C(COc1ccc(S(=O)(=O)NC2CCCCC2)cc1Cl)NCc1cccnc1 | -8.7 | 27.9* | -0.3 | -1.1 | 6.8 | 7.8
